Measured values taken from PubChem BioAssay (NCATS).
Results filed as inconclusive are left out. Active and inactive are the calls of the source. Unless noted, the call rests on the fitted dose curve; in most records, active means well fitted curve in the direction sought with a large enough effect; inconclusive means small, poorly fitted or top-dose-only effect, or another doubt; inactive means no such curve, though single readings can be large; an effect the other way counts as inactive or inconclusive.

Experiments:
[1] = NCATS anti-infectives library activity on HEK293 viability as a counter-qHTS vs the C. elegans viability qHTS (AID 1745854); further: on the % scale 0 is the no-effect control and ±100 the full control effect
Method in brief: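 Cytotoxicity counter-screen to a worm viability qHTS: CellTiter-Glo luminescence read 10 min after reagent addition. Compounds (final up to 41.7 uM, a 1:5 dilution series) incubated 24 hr at 37C with 1,500 HEK293 cells per well; digitonin control.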

[2] = Viability counterscreen for antagonist of constitutive androstane receptor (CAR) against the NCATS DSHEA and TCM libraries (AID 1794837);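 further: compound exposure lasted 24 h before viability reading; 0% is about no effect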
Method in brief: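 Cells: HepG2 line carrying CYP2B6 reporter and hCAR, seeded and attached 5 h. Then pin-transferred test substances plus agonist CITCO at 48 uM final; 24 h incubation; fluorogenic viability reagent, 1 h.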

[3] = Viability counterscreen for agonist of constitutive androstane receptor (CAR) against the NCATS DSHEA and TCM libraries (AID 1794838);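 further: HepG2 cells with CYP2B6 reporter and hCAR plus 0.75 µM PK11195 antagonist; 0% is about no effect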
Method in brief: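 Cell health was measured as CellTiter-Fluor signal in HepG2-CYP2B6-hCAR cells treated for 24 h with substances alongside the hCAR antagonist PK11195 (0.75 uM final).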

[4] = HepG2 viability counterscreen (readout 2: ATP content) against the NCATS DSHEA and TCM libraries (AID 1794840); further: 0% is about no effect
Method in brief: (§1)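 Same wells read twice: first fluorescence from cleaved GF-AFC substrate (25 uM final, 30 min, 37C) for live-cell protease, then CellTiter-Glo luminescence after 30 min at room temperature for ATP. HepG2 cells were exposed ~24 h to substances.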

[5] = target: Cytochrome P450 2D6 (Homo sapiens) (UniProt P10635); experiment: qHTS for inhibitors of CYP2D6 against the NCATS DSHEA and TCM libraries (AID 1919972); further: on the % scale 0 is the no-effect control and ±100 the full control effect
Method in brief: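 CYP2D6 enzyme with pro-luciferin substrate in manufacturer buffer (typically 100 mM KPO4), preincubated 15 min RT with substances (most at 19.5 nM upward); NADPH regeneration system (1x) started 30–45 min RT reaction; P450-Glo luminescence read after 30 min; quinidine as intraplate control.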

[6] = target: Cytochrome P450 2C19 (Homo sapiens) (UniProt P33261); experiment: qHTS for inhibitors of CYP2C19 against the NCATS DSHEA and TCM libraries (AID 1919974);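 further: luminescence from luciferin released by CYP2C19 oxidation of a pro-luciferin substrate; potency means the concentration at half of the fitted maximal effect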
Method in brief: (§2)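 Each CYP isoform and its pro-luciferin substrate, at isoform-specific final concentrations, were preincubated 15 min at RT with substances. NADPH regeneration solution (1x) started a 30-45 min reaction, and P450-Glo luminescence was read.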

[7] = KB-3-1 P-gp reporter qHTS against the NCATS DSHEA and TCM libraries (AID 1919975); further: 0% is about no effect
Method in brief: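 KB-3-1 parental line, 1536-well qHTS: cells seeded, ~4 h attachment, pintool compound addition, ~72 h at 37C, then CellTiter-Glo, 30 min RT, luminescence. Concentration-response format.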

[8] = qHTS Counterscreen for compound interference against the NCATS DSHEA and TCM libraries (AID 1919978); conditions: firefly luciferase detection reagent interference, luminescence;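 further: compounds preincubated with 1 µM D-luciferin or buffer before detection reagent; % of control where 0% means no effect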
Method in brief: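 Compounds, titrated from 19.5 nM to 39.8 uM final, were pinned onto 1 uM D-luciferin or plain 100 mM potassium phosphate. After 15 min at room temperature, luciferin detection reagent was added for 30 min before the luminescence read.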

[9] = Dual reporter qHTS for agonist of Pregnane X Receptor (hPXR) against the NCATS DSHEA and TCM libraries: Fluorescence readout (AID 1920058); further: 0% is about no effect
Method in brief: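 Viability readout (CellTiter-Fluor, 405/540 nm, 1 h) from agonist-mode PXR dual reporter in hPXR-Luc HepG2 cells. Substances ~24 h, 37 °C, 5% CO2; rifampicin reference, tetraoctyl ammonium bromide cytotoxic control.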

[10] = target: Nuclear receptor subfamily 1 group I member 2 (Homo sapiens) (UniProt O75469); experiment: Dual reporter qHTS for agonist of Pregnane X Receptor (hPXR) against the NCATS DSHEA and TCM libraries: Luminescence readout (AID 1920059); further: 0% is about no effect
Method in brief: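 hPXR-LucHepG2 cells in phenol red-free DMEM with 5% charcoal-stripped FBS, 2000 cells/well, attached 5 h, then exposed 24 h at 37C to compounds; rifampicin as positive agonist control (2.8 nM–92 uM). Luciferase luminescence read.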

[11] = target: Nuclear receptor subfamily 1 group I member 2 (Homo sapiens) (UniProt O75469); experiment: Dual reporter qHTS for antagonist of Pregnane X Receptor (hPXR) against the NCATS DSHEA and TCM libraries: Luminescence Readout (AID 1920060);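 further: HepG2 cells carrying hPXR luciferase reporter stimulated with rifampicin at 2 µM; 0% is about no effect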
Method in brief: (§3)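 hPXR-Luc HepG2 cells exposed 24 h at 37 C to compounds with 2 uM rifampicin in antagonist mode; luciferase luminescence measured by ONE-Glo, with CellTiter-Fluor viability read beforehand.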

[12] = Dual reporter qHTS for antagonist of Pregnane X Receptor (hPXR) against the NCATS DSHEA and TCM libraries: Fluorescence Readout (AID 1920061); further: 0% is about no effect
Method in brief: as §3

[13] = target: Glutathione peroxidase 1 (Homo sapiens) (UniProt P07203); experiment: Primary qHTS Assay for Inhibitors of Recombinant Selenoprotein Glutathione Peroxidase 1 (GPX1) (AID 1845191); further: nearly all actives have a fitted effect of over 65% in size
Method in brief: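 GPX1 10 nM, GR 100 nM, GSH 1 mM, NADPH 0.5 mM, CHP 0.5 mM (final). 30-min cpd preincubation, RT. Ex340/Em450 read t=0, t=15 min.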

[14] = target: Phospholipid hydroperoxide glutathione peroxidase GPX4 (Homo sapiens) (UniProt P36969); experiment: Primary qHTS Assay for Inhibitors of Recombinant Selenoprotein Glutathione Peroxidase 4 (GPX4) (AID 1845192); further: nearly all actives have a fitted effect of over 65% in size
Method in brief: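 qHTS, GR-coupled: GPX4 200 nM + cpd 30 min RT → GSH 1 mM, NADPH 0.5 mM, GR 100 nM → CHP 0.5 mM start; fluor 340/450 at t0 and t15 min; no-enzyme wells as control.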

[15] = qHTS drug screen for cell cycle checkpoint inhibitors in PARPi-resistant BRCA-mutant ovarian cancer cell lines. (AID 1963452; calls by dose curve); conditions: PEO1/OlaR viability, CellTiter-Glo luminescence, 96 h, stronger effect = lower value
Method in brief: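 PEO1, PEO4 and PEO1/OlaR ovarian cancer cells, 600 per well, exposed 96 h at 37C to a dilution series. Viability read by CellTiter-Glo luminescence, normalized to DMSO and empty wells; activity summarized as Z-AUC.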

[16] = target: Nuclear receptor subfamily 1 group I member 3 (Homo sapiens) (UniProt Q14994); experiment: Primary qHTS for agonist of constitutive androstane receptor (CAR) against the NCATS DSHEA and TCM libraries (AID 1794839);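 further: HepG2 cells expressing human CAR with a CYP2B6 reporter plus PK11195 antagonist; 0% is about no effect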
Method in brief: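 qHTS, agonist mode: HepG2-CYP2B6-hCAR, 2,500 cells/well, 5 h attach; cpds + PK11195 0.75 µM final; 24 h, 37 °C, 5% CO2. Readouts: CellTiter-Fluor (405/540 nm), then ONE-Glo luminescence.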

[17] = target: Cytochrome P450 3A4 (Homo sapiens) (UniProt P08684); experiment: qHTS for inhibitors of CYP3A4 against the NCATS DSHEA and TCM libraries (AID 1919971);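 further: on the % scale 0 is the no-effect control and ±100 the full control effect; inhibition lowers luminescence from luciferin made by CYP3A4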
Method in brief: as §2

[18] = target: Cytochrome P450 1A2 (Homo sapiens) (UniProt P05177); experiment: qHTS for inhibitors of CYPIA2 against the NCATS DSHEA and TCM libraries (AID 1919976); further: series mostly up to about 37 µM; on the % scale 0 is the no-effect control and ±100 the full control effect
Method in brief: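 Reaction started with 1x NADPH regeneration solution and run 30-45 min, room temperature, protected from light, after compounds sat 15 min with CYP1A2 and pro-luciferin substrate. P450-Glo detection gave luminescence; furafylline served as control.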

[19] = HepG2 viability counterscreen (readout 1: protease activity) against the NCATS DSHEA and TCM libraries (AID 1794841);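 further: cells exposed to compounds for about 24 h before the protease read; 0% is about no effect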
Method in brief: as §1

[20] = NCATS anti-infectives library activity on the primary C. elegans qHTS viability assay (AID 1745855; calls by dose curve; further: potency means the concentration at half of the fitted maximal effect)
Method in brief: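 GFP read-out by 488 nm laser cytometry at day 0, 3 and 7, gated on object perimeter, area and peak intensity, scored viability of PE254-GFP-FLuc worms exposed to compound in S medium with bacterial capsules at 21 °C.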

Sequence of Cytochrome P450 2D6 (Homo sapiens) (P10635 whole entry, looked up): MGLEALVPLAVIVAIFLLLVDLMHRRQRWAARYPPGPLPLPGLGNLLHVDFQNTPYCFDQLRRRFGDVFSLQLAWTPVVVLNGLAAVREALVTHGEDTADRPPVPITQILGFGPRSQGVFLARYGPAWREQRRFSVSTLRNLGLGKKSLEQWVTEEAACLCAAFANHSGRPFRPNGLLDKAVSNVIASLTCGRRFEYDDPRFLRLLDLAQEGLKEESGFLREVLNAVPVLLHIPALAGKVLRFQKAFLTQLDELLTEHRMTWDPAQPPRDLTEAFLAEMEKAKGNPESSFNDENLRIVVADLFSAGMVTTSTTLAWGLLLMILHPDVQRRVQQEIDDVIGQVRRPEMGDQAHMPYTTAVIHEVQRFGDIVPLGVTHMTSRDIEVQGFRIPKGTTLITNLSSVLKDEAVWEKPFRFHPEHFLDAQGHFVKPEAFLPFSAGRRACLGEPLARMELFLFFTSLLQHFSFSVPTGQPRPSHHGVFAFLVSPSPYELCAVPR
Sequence of Nuclear receptor subfamily 1 group I member 2 (Homo sapiens) (O75469 whole entry, looked up): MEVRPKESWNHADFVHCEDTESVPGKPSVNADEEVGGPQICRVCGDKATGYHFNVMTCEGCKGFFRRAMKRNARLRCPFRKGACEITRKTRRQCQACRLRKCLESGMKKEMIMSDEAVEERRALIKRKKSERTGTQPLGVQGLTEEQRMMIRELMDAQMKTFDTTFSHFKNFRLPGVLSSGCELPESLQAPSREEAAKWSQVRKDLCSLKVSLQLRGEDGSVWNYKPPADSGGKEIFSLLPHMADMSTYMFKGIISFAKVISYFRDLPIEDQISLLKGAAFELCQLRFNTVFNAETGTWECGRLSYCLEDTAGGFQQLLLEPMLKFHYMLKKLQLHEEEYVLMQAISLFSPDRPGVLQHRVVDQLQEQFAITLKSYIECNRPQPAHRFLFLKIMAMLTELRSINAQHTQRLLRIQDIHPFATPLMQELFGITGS
Sequence of Glutathione peroxidase 1 (Homo sapiens) (P07203 whole entry, looked up): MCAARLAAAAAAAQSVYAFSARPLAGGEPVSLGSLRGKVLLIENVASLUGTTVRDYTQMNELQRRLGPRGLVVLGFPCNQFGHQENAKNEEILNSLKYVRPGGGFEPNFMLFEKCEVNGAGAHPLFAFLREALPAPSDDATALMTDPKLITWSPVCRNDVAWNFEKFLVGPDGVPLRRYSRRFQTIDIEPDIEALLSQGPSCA
Sequence of Cytochrome P450 1A2 (Homo sapiens) (P05177 whole entry, looked up): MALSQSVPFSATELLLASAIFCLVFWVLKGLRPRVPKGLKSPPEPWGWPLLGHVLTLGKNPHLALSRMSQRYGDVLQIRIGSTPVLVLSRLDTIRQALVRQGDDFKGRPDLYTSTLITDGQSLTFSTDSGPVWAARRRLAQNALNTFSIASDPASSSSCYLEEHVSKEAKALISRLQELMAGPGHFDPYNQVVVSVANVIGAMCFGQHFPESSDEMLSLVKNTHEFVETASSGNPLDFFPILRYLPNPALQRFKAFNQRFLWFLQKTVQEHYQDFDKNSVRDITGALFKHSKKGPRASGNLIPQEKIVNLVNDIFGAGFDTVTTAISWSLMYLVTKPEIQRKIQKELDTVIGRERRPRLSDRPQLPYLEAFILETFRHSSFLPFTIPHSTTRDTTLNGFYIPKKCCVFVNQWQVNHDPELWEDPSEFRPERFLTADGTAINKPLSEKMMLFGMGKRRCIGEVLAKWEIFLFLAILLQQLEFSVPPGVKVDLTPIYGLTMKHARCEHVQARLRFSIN
Sequence of Cytochrome P450 3A4 (Homo sapiens) (P08684 whole entry, looked up): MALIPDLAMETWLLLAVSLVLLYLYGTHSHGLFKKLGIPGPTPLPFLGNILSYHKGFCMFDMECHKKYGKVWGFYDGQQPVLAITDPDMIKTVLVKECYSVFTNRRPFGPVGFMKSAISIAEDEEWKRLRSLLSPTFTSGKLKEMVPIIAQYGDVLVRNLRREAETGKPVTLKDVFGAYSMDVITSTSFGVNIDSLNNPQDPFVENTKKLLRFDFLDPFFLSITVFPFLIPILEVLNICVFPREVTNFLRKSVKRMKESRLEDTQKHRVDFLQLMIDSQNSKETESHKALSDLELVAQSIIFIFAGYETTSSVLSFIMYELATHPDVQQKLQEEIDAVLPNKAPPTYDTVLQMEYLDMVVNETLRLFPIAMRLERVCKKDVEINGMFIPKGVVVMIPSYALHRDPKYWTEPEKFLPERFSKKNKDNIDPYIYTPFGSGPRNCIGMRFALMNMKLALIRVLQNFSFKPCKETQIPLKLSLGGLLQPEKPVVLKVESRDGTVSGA
Sequence of Phospholipid hydroperoxide glutathione peroxidase GPX4 (Homo sapiens) (P36969 whole entry, looked up): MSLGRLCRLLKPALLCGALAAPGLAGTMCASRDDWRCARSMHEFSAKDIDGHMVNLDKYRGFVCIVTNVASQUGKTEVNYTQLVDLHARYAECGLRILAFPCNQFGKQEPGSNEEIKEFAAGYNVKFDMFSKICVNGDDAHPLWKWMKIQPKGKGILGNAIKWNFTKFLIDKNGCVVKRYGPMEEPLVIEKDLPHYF
Sequence of Nuclear receptor subfamily 1 group I member 3 (Homo sapiens) (Q14994 whole entry, looked up): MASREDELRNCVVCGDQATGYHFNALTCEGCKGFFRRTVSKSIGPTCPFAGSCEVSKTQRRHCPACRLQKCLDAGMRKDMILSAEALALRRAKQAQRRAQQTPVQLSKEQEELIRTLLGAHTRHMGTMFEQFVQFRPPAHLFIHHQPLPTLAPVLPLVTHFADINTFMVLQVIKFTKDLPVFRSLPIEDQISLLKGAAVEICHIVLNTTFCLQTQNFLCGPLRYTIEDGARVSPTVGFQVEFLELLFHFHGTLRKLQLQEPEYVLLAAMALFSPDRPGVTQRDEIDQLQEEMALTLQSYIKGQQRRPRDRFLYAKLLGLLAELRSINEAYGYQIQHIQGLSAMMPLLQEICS
Sequence of Cytochrome P450 2C19 (Homo sapiens) (P33261 whole entry, looked up, canonical isoform): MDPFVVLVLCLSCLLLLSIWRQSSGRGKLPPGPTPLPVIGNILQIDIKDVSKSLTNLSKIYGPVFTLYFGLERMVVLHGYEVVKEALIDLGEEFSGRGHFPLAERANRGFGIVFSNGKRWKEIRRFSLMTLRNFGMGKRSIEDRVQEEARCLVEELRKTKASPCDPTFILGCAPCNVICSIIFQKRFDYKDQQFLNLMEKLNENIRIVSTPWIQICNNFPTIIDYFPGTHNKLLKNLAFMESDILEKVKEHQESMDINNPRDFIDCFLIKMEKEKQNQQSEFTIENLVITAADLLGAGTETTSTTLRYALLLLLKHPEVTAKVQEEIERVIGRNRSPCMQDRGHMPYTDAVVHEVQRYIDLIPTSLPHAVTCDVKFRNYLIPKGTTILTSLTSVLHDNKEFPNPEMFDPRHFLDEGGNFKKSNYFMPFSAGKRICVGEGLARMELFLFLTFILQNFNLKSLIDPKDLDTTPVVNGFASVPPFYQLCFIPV

O=c1c(O[C@@H]2O[C@H](CO)[C@H](O)[C@H](O)[C@H]2O)c(-c2ccc(O)c(O)c2)oc2cc(O)cc(O)c12
inactive: Potency [1] | outcome [2] | outcome [3] | outcome [4] | Potency [5] | outcome [7] | max response [8] 1.88% | outcome [9] | Potency [10] | outcome [11] | outcome [12]
active: Potency [6] 3.55 µM

CCCCC(=O)N(Cc1ccc(-c2ccccc2-c2nn[nH]n2)cc1)[C@H](C(=O)O)C(C)C
inactive: Potency [1] | Potency [13]

CC[C@@]1([C@@H]2O[C@@H]([C@H]3O[C@@](O)(CO)[C@H](C)C[C@@H]3C)C[C@@H]2C)CC[C@H]([C@]2(C)CCC3(C[C@H](O)[C@@H](C)[C@@H]([C@@H](C)[C@@H](OC)[C@H](C)C(=O)O)O3)O2)O1 (stereo partly specified)
inactive: activity change, negative = cytotoxicity [1] -29.3% [at 3.71 µM] | Potency [13] | Potency [14] | Z-AUC [15] -0.884
-0.753: Z-AUC ([15]; measured here: PEO1 parental Z-AUC)
-1.58: Z-AUC ([15]; measured here: PEO4 Z-AUC)

O=C(/C=C/c1ccc(O)c(O)c1)O[C@H]1[C@H](O)C[C@](O)(C(=O)O)C[C@H]1OC(=O)/C=C/c1ccc(O)c(O)c1
inactive: Potency [1] | outcome [2] | outcome [3] | Potency [16] | Potency [17] | Potency [5] | outcome [7] | Potency [18] | max response [8] -1.54% | outcome [9] | Potency [10] | outcome [11] | outcome [12]

O=C(/C=C/c1ccc(O)c(O)c1)O[C@@H]1CC(O)(C(=O)O)C[C@@H](OC(=O)/C=C/c2ccc(O)c(O)c2)C1O (stereo partly specified)
inactive: Potency [1] | outcome [2] | outcome [3] | Potency [16] | outcome [4] | outcome [19] | Potency [17] | Potency [5] | outcome [7] | Potency [18] | max response [8] 3.46% | outcome [9] | Potency [10] | outcome [11]

C[C@@]1(F)[C@H](O)[C@@H](CO)O[C@H]1n1ccc(=O)[nH]c1=O
inactive: Potency [1] | Potency [20]

CC(C)(C)c1cc(C(=O)/C(C#N)=N/Nc2cccc(Cl)c2)no1
active: Potency [20] 14.5 µM
inactive: Potency [1]
